# Source: ChEMBL document CHEMBL1961873, “Compounds: GSK PKIS; Assays: Nanosyn kinase panel” (2012)
# Legend:
# [1] = target: Dual specificity protein kinase CLK3 (Homo sapiens) (UniProt P49761); details: at 1 µM;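 also: each value is the mean inhibition of CLK3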
# [2] = target: Dual specificity tyrosine-phosphorylation-regulated kinase 1A (Homo sapiens) (UniProt Q13627); details: at 0.1 µM
# [3] = target: Dual specificity tyrosine-phosphorylation-regulated kinase 1A (Homo sapiens) (UniProt Q13627); details: at 1 µM
# [4] = target: Dual specificity tyrosine-phosphorylation-regulated kinase 1B (Homo sapiens) (UniProt Q9Y463); details: at 0.1 µM
# Chain of Dual specificity tyrosine-phosphorylation-regulated kinase 1B (Homo sapiens) (Q9Y463 whole entry, looked up): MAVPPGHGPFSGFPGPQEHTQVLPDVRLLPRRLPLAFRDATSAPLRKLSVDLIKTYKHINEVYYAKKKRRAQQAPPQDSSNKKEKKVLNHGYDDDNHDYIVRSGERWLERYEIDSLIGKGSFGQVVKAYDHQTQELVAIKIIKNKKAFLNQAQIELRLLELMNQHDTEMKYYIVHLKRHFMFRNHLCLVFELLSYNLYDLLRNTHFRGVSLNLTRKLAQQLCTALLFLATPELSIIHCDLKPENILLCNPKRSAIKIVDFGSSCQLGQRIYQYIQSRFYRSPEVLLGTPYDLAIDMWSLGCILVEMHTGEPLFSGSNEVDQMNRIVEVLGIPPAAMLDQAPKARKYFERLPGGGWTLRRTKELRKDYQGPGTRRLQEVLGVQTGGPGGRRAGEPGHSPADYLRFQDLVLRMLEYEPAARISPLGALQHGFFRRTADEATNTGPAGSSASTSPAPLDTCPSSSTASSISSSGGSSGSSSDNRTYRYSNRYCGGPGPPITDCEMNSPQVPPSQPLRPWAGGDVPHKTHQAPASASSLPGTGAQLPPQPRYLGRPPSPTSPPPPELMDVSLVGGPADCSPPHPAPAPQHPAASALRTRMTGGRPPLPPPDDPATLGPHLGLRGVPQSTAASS
# [5] = target: Dual specificity tyrosine-phosphorylation-regulated kinase 1B (Homo sapiens) (UniProt Q9Y463); details: at 1 µM
# [6] = target: T1, Dual specificity tyrosine-phosphorylation-regulated kinase 2 (Homo sapiens) (UniProt Q92630); details: at 0.1 µM
# T1 sequence (whole entry): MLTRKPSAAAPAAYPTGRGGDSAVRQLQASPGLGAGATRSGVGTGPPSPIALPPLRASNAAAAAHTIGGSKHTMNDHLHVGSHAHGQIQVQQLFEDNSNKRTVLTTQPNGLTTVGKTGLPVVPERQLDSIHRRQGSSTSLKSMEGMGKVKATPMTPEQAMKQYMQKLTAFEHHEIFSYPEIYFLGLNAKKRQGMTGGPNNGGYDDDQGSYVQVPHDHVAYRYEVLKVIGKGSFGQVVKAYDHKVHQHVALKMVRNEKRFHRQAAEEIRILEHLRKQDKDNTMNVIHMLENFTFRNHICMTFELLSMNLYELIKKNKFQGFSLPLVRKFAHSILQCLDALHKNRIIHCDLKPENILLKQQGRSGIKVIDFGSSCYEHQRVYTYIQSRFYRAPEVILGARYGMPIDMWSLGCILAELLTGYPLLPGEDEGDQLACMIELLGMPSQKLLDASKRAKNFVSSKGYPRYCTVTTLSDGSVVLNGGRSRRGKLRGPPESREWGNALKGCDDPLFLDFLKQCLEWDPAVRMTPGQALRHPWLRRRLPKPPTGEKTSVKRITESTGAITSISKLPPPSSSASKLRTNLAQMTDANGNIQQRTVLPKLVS
# [7] = target: T1, Dual specificity tyrosine-phosphorylation-regulated kinase 2 (Homo sapiens); details: at 1 µM
# [8] = target: Glycogen synthase kinase-3 alpha (Homo sapiens) (UniProt P49840); details: at 0.1 µM
# Chain of Glycogen synthase kinase-3 alpha (Homo sapiens) (P49840 2-483 limits assumed): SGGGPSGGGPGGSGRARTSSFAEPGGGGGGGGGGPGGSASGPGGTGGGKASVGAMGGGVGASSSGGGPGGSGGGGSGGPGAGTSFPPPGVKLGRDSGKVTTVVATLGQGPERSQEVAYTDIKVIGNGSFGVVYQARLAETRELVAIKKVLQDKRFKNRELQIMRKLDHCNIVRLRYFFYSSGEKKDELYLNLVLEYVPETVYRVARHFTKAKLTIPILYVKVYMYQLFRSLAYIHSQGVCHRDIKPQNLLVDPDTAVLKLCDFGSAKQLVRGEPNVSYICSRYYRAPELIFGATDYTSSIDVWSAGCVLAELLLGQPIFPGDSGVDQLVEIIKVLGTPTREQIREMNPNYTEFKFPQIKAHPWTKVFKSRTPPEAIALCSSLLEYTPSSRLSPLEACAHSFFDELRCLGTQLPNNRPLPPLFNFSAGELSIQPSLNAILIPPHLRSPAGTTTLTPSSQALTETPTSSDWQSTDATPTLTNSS
# [9] = target: Glycogen synthase kinase-3 alpha (Homo sapiens) (UniProt P49840); details: at 1 µM
# [10] = target: Glycogen synthase kinase-3 beta (Homo sapiens) (UniProt P49841); details: at 0.1 µM
# Chain of Glycogen synthase kinase-3 beta (Homo sapiens) (P49841 whole entry, looked up): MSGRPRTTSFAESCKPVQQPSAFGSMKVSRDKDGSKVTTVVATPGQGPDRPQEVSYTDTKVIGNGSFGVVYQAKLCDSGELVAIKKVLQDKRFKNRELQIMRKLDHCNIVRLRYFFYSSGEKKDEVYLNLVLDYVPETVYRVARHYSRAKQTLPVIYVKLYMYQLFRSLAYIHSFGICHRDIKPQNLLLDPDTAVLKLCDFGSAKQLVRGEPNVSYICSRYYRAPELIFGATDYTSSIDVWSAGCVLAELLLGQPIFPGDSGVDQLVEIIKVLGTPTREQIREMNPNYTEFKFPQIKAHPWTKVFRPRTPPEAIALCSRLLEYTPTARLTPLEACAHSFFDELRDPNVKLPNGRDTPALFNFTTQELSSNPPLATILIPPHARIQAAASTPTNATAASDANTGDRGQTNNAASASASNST
# [11] = target: Glycogen synthase kinase-3 beta (Homo sapiens) (UniProt P49841); details: at 1 µM
# [12] = target: Homeodomain-interacting protein kinase 1 (Homo sapiens) (UniProt Q86Z02); details: at 0.1 µM
# Chain of Homeodomain-interacting protein kinase 1 (Homo sapiens) (Q86Z02 whole entry, looked up): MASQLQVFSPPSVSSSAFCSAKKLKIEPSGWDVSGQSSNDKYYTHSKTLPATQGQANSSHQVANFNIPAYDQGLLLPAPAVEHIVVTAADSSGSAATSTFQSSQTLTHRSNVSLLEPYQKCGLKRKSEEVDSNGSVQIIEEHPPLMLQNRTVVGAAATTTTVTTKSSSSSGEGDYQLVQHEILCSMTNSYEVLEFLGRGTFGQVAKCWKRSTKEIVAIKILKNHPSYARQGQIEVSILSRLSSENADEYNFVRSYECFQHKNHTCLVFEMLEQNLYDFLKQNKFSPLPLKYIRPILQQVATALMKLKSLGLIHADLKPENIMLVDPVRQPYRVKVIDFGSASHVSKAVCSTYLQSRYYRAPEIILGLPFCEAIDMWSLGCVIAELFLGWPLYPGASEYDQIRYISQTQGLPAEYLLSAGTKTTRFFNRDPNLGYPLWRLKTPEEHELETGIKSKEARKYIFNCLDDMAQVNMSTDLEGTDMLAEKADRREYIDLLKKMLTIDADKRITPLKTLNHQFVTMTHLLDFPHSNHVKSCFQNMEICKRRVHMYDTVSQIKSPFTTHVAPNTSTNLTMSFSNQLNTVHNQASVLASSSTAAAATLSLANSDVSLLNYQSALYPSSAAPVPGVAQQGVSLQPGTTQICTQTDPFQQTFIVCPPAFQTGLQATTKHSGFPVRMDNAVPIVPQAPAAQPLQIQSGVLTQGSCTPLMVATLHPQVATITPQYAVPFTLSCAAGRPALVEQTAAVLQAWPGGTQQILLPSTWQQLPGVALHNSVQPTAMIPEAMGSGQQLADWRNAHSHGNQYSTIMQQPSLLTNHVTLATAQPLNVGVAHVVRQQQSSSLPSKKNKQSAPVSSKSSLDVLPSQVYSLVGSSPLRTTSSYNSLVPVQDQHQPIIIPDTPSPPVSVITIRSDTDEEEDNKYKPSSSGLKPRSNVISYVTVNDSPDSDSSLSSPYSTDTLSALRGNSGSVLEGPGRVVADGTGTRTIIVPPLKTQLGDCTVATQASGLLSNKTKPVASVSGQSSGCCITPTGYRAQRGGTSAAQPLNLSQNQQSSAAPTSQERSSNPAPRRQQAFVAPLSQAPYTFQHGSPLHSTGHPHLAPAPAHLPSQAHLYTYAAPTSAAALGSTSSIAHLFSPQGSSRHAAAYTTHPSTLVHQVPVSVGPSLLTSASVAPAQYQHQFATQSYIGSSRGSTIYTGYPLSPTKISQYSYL
# [13] = target: Homeodomain-interacting protein kinase 1 (Homo sapiens) (UniProt Q86Z02); details: at 1 µM
# [14] = target: T2, Homeodomain-interacting protein kinase 4 (Homo sapiens) (UniProt Q8NE63); details: at 0.1 µM
# T2 sequence (whole entry): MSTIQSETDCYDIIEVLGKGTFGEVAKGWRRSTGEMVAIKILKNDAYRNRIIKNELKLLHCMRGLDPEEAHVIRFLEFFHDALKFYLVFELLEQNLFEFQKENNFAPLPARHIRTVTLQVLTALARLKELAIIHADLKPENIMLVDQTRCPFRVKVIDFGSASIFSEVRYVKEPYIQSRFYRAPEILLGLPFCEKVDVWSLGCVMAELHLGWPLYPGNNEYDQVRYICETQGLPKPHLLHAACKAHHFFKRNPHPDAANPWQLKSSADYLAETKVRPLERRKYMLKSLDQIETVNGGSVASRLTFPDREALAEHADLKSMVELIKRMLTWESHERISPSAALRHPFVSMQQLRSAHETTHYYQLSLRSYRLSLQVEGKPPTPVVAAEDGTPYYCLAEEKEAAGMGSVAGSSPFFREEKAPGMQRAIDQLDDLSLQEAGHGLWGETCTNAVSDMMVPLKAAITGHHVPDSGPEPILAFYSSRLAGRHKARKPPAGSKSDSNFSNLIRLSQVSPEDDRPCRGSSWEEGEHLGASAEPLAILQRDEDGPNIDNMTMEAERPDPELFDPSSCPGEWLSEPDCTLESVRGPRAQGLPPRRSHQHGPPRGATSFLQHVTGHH
# [15] = target: T2, Homeodomain-interacting protein kinase 4 (Homo sapiens); details: at 1 µM
# [16] = target: Mitogen-activated protein kinase 9 (Homo sapiens) (UniProt P45984); details: at 0.1 µM
# Chain of Mitogen-activated protein kinase 9 (Homo sapiens) (P45984 whole entry, looked up): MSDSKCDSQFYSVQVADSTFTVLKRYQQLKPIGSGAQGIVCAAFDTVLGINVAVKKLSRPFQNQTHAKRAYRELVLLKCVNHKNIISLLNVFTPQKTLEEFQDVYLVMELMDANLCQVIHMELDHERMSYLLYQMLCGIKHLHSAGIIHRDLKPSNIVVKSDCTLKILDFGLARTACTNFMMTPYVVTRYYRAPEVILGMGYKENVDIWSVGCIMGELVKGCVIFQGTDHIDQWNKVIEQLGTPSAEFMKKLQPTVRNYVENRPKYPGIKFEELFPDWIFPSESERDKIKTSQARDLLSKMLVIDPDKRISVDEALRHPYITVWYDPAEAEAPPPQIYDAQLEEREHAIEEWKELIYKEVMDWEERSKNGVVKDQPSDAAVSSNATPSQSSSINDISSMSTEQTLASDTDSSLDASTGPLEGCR
# [17] = target: Mitogen-activated protein kinase 9 (Homo sapiens) (UniProt P45984); details: at 1 µM
# [18] = target: Mitogen-activated protein kinase 1 (Homo sapiens) (UniProt P28482); details: at 0.1 µM
# Chain of Mitogen-activated protein kinase 1 (Homo sapiens) (P28482 whole entry): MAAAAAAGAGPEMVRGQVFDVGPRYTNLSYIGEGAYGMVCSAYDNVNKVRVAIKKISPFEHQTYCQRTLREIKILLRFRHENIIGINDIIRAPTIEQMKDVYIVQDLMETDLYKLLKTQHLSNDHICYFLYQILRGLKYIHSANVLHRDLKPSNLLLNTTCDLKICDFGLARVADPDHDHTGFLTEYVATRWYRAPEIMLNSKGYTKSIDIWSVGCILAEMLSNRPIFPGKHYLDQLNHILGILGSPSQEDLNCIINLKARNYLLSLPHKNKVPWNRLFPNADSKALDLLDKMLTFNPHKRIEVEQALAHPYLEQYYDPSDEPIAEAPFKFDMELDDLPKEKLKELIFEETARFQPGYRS
# [19] = target: Mitogen-activated protein kinase 1 (Homo sapiens) (UniProt P28482); details: at 1 µM
# [20] = target: Mitogen-activated protein kinase 3 (Homo sapiens) (UniProt P27361); details: at 0.1 µM;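 also: each value is a mean inhibition figure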
# Chain of Mitogen-activated protein kinase 3 (Homo sapiens) (P27361 whole entry): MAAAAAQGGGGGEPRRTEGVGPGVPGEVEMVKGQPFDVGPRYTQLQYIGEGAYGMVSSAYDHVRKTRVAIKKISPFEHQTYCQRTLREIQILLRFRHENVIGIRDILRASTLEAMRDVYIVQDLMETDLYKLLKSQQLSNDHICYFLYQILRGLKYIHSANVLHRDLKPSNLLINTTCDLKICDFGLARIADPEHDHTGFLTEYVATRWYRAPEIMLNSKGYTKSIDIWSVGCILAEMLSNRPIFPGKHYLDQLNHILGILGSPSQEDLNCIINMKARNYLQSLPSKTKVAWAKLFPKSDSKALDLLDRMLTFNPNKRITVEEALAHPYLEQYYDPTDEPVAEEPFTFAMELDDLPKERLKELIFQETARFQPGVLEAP
# Chain of Dual specificity protein kinase CLK3 (Homo sapiens) (P49761 whole entry, looked up): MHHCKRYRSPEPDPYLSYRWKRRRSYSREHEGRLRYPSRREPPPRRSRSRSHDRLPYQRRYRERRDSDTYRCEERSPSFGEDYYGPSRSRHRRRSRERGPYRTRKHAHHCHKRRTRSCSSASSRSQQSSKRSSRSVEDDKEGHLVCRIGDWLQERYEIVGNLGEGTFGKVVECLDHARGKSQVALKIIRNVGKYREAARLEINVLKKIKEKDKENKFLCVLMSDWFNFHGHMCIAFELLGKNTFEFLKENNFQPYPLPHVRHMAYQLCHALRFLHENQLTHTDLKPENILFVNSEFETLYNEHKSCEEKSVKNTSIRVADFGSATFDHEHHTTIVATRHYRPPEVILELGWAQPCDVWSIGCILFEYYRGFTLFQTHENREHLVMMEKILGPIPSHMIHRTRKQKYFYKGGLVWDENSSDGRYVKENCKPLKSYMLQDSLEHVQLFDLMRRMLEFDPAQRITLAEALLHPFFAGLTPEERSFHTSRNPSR
SMILES,inhibition [1],inhibition [2],inhibition [3],inhibition [4],inhibition [5],inhibition [6],inhibition [7],inhibition [8],inhibition [9],inhibition [10],inhibition [11],inhibition [12],inhibition [13],inhibition [14],inhibition [15],inhibition [16],inhibition [17],inhibition [18],inhibition [19],inhibition [20]
Cc1nnc(-c2ccc(C)c(-c3ccc(C(=O)NCc4ccc(Cl)cc4)cc3)c2)o1,-1.79%,0.32%,0.5%,-2.54%,-4.08%,2.1%,3.03%,0.36%,9.75%,-0.31%,4.25%,-2.88%,-3.98%,-0.69%,0.29%,4.09%,4.44%,8.3%,4.45%,2.96%
C[C@@H](Oc1cc(-n2cnc3ccc(OCC4CCN(C)CC4)cc32)sc1C(N)=O)c1ccccc1Cl,2.9%,2.94%,3.56%,1.54%,2.55%,4.66%,9.72%,4.39%,10.2%,2.71%,8.9%,-1.26%,8.77%,3.09%,21.8%,7.22%,10.9%,7.6%,8.78%,4.68%
COc1ccc2cc(-c3c(-c4ccncc4)nc(-c4ccc([S+](C)[O-])cc4C)n3C)ccc2c1 (stereo not given),2.67%,2%,7.26%,2.45%,6.41%,-0.45%,0%,7.28%,15.4%,5.99%,14.7%,3.05%,6.01%,2.25%,5.99%,0.79%,8.03%,-0.46%,-2.44%,0.3%
CCc1cccc(CC)c1/C=C/c1cncc(C(=O)NC)c1,1.66%,1.88%,5.03%,1.08%,3.49%,2.13%,2.5%,2.14%,6.98%,2.21%,7.96%,1.64%,7.03%,1.04%,4.82%,4.45%,7.37%,1.29%,1%,2.05%
CS(=O)(=O)CCNCc1cc(-c2cc3c(Nc4ccc(OCc5cccc(F)c5)c(Cl)c4)ncnc3s2)cs1,0.02%,2.31%,3.13%,-1.81%,-0.61%,3.75%,8.37%,2.31%,2.97%,1.53%,1.78%,-2.22%,-1.08%,-0.67%,1.29%,3.11%,7.13%,5.61%,7.79%,4.58%
COc1cc2ncn(-c3cc(OCCc4ccccc4)c(C(N)=O)s3)c2cc1OC,3.27%,3.14%,3.09%,1.95%,1.81%,-0.08%,4.14%,0.82%,3.18%,0.44%,0.1%,-0.4%,3.92%,2.74%,19.1%,4.17%,3.52%,1.47%,3.64%,0.38%
C#Cc1cccc(Nc2ncnc3ccc(OCCCCNCCS(C)(=O)=O)cc23)c1,-1.87%,0.92%,4.86%,-2.75%,-1.25%,2.91%,7.08%,-0.41%,1.81%,-0.71%,1.89%,-3.09%,-1.22%,4.39%,24.9%,3.91%,4.58%,5.06%,5.46%,4.38%
O=C(NCC1CC1)c1ccc(-c2cccc(C(=O)NC3CC3)c2)cc1,2.44%,0.99%,2.88%,0.66%,1.93%,2.27%,3.38%,1.5%,3.17%,1.32%,0.48%,-0.22%,5.27%,2.02%,5.47%,3.38%,2.6%,1.42%,1.43%,1.22%
Cc1ccc(C(=O)NC(C)C)cc1-c1ccc(C(=O)NCC2CC2)cc1,0.67%,1.18%,2.28%,3.39%,3.96%,-2.49%,-3.21%,1.52%,3.31%,1.46%,3.01%,-2.55%,1.88%,0.31%,3.79%,-1.51%,-0.22%,-3.93%,-4.45%,-2.87%
NC(=O)c1cc(-c2ccncc2)cc(-c2ccccc2)c1N,2.34%,6.65%,29.2%,3.05%,17.9%,3.61%,4.25%,3.97%,12.7%,2.53%,9.17%,-1.44%,-0.02%,1.54%,4.34%,5.97%,6.49%,4%,6.15%,3.98%
Fc1ccc(-c2c(-c3ccncc3)nc3n2CCS3)cc1,-1.56%,-1.74%,0.34%,-4.54%,-2.54%,1.26%,1.86%,-2.59%,1.28%,-2.25%,3.12%,-3.99%,4.73%,-1.11%,5.51%,2.29%,4.26%,2.87%,3.3%,2.96%
NS(=O)(=O)c1ccc(N/N=C2\C(=O)Nc3ccc(-c4cnco4)cc32)cc1,1.68%,29.3%,81.2%,4.08%,38.5%,9.21%,52%,31.6%,67.4%,26.4%,65.2%,-2.16%,25.2%,3.05%,15.6%,0.65%,2.38%,3.21%,7.04%,2.36%
CCS(=O)(=O)c1ccc(OC)c(Nc2ncc(-c3ccccc3Cl)o2)c1,8.78%,0.71%,5.06%,1.56%,5.7%,1.98%,11.8%,0.38%,1.64%,1.56%,1.12%,1.24%,9.06%,8.83%,47.5%,1.42%,1.23%,0.66%,0.84%,1.66%
